From PubChem
GDH-TPI counter-1 – GDH-TPI coupling enzyme inhibitors, primary screen, artefact control for M. tuberculosis FBA inhibitor project, biochemical, absorbance, full deck; GDH-TPI coupled enzyme counterscreen, NADH absorbance; inhibition, % at 4.8 µM; actives 1.2% (n = 360,000); AID 588335, 2011; in the data active means inhibition above about 30%
Rv3671c inh – Rv3671c serine protease inhibitors, primary screen, biochemical, fluorescence polarization, M. tuberculosis H37Rv; inhibition, % at 5.96 µM; P9WHR9; actives 0.048% (n = 320,000); AID 2606, 2010; in the data active means inhibition above about 38%;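 further: extracellular domain of Rv3671c used as enzyme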
FBA Mtb inh – Mtb FBA enzyme inhibitors, primary screen, biochemical, fluorescence, strain H37Rv; purified M. tuberculosis FBA, fluorescence read-out; actives 2.3% (n = 360,000); inhibition, % at 1 µM; in the data active means inhibition above about 27%
UGM FP inh – M. tuberculosis UGM enzyme inhibitors, primary screen, biochemical, fluorescence polarization, single point; purified UGM, fluorescence polarization probe displacement; inhibition, % at 10 µM; actives 0.06% (n = 320,000); AID 504406, 2011; in the data active means inhibition above about 10%, passing the limit was not always enough
Target sequence (P9WIQ1 whole entry, looked up): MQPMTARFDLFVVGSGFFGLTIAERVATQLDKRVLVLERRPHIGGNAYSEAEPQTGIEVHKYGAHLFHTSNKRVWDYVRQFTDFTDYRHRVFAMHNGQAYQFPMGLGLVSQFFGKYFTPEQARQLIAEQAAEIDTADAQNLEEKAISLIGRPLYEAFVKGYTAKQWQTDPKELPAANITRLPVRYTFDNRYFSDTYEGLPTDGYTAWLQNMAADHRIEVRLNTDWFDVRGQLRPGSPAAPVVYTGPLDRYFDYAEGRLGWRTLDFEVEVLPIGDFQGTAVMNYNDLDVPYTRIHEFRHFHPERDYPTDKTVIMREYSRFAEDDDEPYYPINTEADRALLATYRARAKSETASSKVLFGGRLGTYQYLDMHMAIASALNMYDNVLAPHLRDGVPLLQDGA
RecA intein inh – Mtb RecA intein splicing inhibitors, primary screen, biochemical, fluorescence, HTS. Protein RecA (Mycobacterium tuberculosis (strain ATCC 25618 / H37Rv)), P9WHJ3. actives 0.75% (n = 290,000). inhibition, % (concentration not given with the values). AID 2221, 2009. cell-free RecA intein splicing; in the data active means inhibition above about 30%
Mtb bLac sens – beta-lactam sensitization of Mtb H37Rv, H37Rv. inhibition, % at 25 µM. AID 434955, 2010. actives 0.27% (n = 330,000). M. tuberculosis H37Rv growth with meropenem, percent inhibition;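 further: growth measured after seven days incubation then overnight dye step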
Mtb FBA inh conf – M. tuberculosis aldolase blockers, biochemical, fluorescence, strain H37Rv, confirmation; shares compounds with FBA Mtb inh; purified M. tuberculosis FBA, fluorescence read-out; inhibition, % at 1 µM; actives 78% (n = 5,600); in the data active means inhibition above about 27%
GDH-TPI counter-2 – GDH-TPI coupling enzyme inhibitors, artefact control for M. tuberculosis FBA inhibitor project, biochemical, fluorescence, high throughput; AID 652141, 2013; actives 81% (n = 5,600); inhibition, % at 1 µM; GDH-TPI coupled enzyme counterscreen; shares compounds with FBA Mtb inh; in the data active means inhibition above about 10%
GDH-TPI dose – GDH-TPI coupling enzyme inhibitors, dose response, artefact control for M. tuberculosis FBA inhibitor project, biochemical, fluorescence, IC50 | shares compounds with FBA Mtb inh | GDH-TPI coupled enzyme assay, artifact counterscreen | IC50, µM | actives 79% (n = 170)
Of the large screens only hits and unclear results are named; the others gave an inactive call (follow-up assays come after a bar, where shown). Only some compounds are listed: those with a hit (about 4% of all), similar ones and a draw of the others. Unless noted, how the calls were made is not given here.

COc1ccc2c(COC(=O)[C@H](C)NS(=O)(=O)c3ccccc3F)cc(=O)oc2c1	FBA Mtb inh 109.0 (no result: RecA intein inh) | Mtb FBA inh conf active | GDH-TPI counter-2 152.9
c1ccc(Cn2c(-c3cccs3)nc3nc4ccccc4nc32)cc1	none (no result: GDH-TPI counter-1, Rv3671c inh, FBA Mtb inh, UGM FP inh, Mtb bLac sens)
CCCNC(=O)C1(C)CCCN(Cc2ccc(Oc3ccccc3)cc2)C1 (stereo not given)	none (no result: Rv3671c inh, UGM FP inh, RecA intein inh, Mtb bLac sens)
COCCNC(=O)/C(C#N)=C/c1c(N2CCN(c3ccc(OC)cc3)CC2)nc2c(C)cccn2c1=O	FBA Mtb inh 80 | Mtb FBA inh conf 73 | GDH-TPI counter-2 58
CCCc1nc2oc3c(NCCOCCO)ncnc3c2c2c1COC(C)(C)C2	FBA Mtb inh 82 | Mtb FBA inh conf 96 | GDH-TPI counter-2 60
O=C(c1ccc(F)cc1)n1ccc(-c2cnc(-c3ccccc3)s2)n1	FBA Mtb inh 47 | Mtb FBA inh conf 81 | GDH-TPI counter-2 59
Cc1nc2ccc(NC(=O)c3ccco3)cc2nc1C	none
Cc1ccc(-c2ccc(/C=N/NC(=O)CN3CCCC3)o2)cc1Cl	none
CC(C)c1nc2oc3c(NCCO)ncnc3c2c2c1COC(C)(C)C2	FBA Mtb inh 88 | Mtb FBA inh conf 129 | GDH-TPI counter-2 99
O=C(COc1ccc2c3c(c(=O)oc2c1)CCCC3)NC(Cc1ccc(Cl)cc1)C(=O)O (stereo not given)	FBA Mtb inh 67 | Mtb FBA inh conf 124 | GDH-TPI counter-2 100
Cc1cccc2c1-c1sc(C(=O)N3CCCCC3)cc1CO2	FBA Mtb inh 42, Mtb bLac sens inconclusive | Mtb FBA inh conf inactive | GDH-TPI counter-2 19
CCC(Oc1ccccc1)C(=O)Nc1ccc(-c2nnc(-c3ccco3)o2)cc1 (stereo not given)	FBA Mtb inh 42.8 (no result: RecA intein inh) | Mtb FBA inh conf inactive | GDH-TPI counter-2 inactive
Cc1ccc2c(c1)[nH]c1c(=O)n(CCCN3CCOCC3)cnc12	none
COc1ccc(Br)cc1CN(C)CC(O)COc1ccc(Br)cc1 (stereo not given)	FBA Mtb inh 53 | Mtb FBA inh conf 67 | GDH-TPI counter-2 54
CCOc1ccc(CCNC(=O)CN2C(=O)NC3(CCCC3)C2=O)cc1OCC	none
CCCCN(C(=O)c1ccc(NC2CC2)c([N+](=O)[O-])c1)c1c(N)n(CC(C)C)c(=O)[nH]c1=O	none (no result: RecA intein inh)
COc1ccc(C(C#N)=Cc2ccc(N(C)CCC#N)cc2)cc1	none (no result: Rv3671c inh, UGM FP inh, RecA intein inh, Mtb bLac sens)
O=C1c2ccccc2NC(c2ccccn2)N1c1ccccc1F (stereo not given)	FBA Mtb inh 62 | Mtb FBA inh conf active | GDH-TPI counter-2 199
Cc1cccn2c(=O)c3cc(C(=O)NCCCn4ccnc4)n(C)c3nc12	FBA Mtb inh 59 | Mtb FBA inh conf 77 | GDH-TPI counter-2 53
Cc1cc(C)n(-c2nc(NCc3cccnc3)c3c4c(sc3n2)COC(C)(C)C4)n1	FBA Mtb inh 63 | Mtb FBA inh conf 81 | GDH-TPI counter-2 63
CC(C)(CNC(=O)c1cc(-c2ccc(Cl)s2)nc2ccccc12)N1CCOCC1	FBA Mtb inh 62 | Mtb FBA inh conf inactive | GDH-TPI counter-2 inactive | GDH-TPI dose 2.9
O=C(NCC1CCCO1)c1ccc2c(c1)N(Cc1ccccc1)C(=O)CS2 (stereo not given)	none
c1ccc2nc3c(nc2c1)c1ccccc1n3CCN1CCOCC1	Mtb bLac sens inconclusive
COCCNC(=O)/C(C#N)=C/c1c(N2CCN(c3cccc(Cl)c3)CC2)nc2c(C)cccn2c1=O	FBA Mtb inh 69 | Mtb FBA inh conf 165 | GDH-TPI counter-2 124
Cc1ccc2nc(-c3ccc(NC(=O)CCN4C(=O)c5ccccc5C4=O)cc3)sc2c1	FBA Mtb inh 96.6 | Mtb FBA inh conf 161.8 | GDH-TPI counter-2 122.2
CC1=CC2=NC(=O)CC(C)(C(=O)N(CC(=O)NC3CCCC3)c3cc(C)cc(C)c3)N2C=C1 (stereo not given)	FBA Mtb inh 57 | Mtb FBA inh conf active | GDH-TPI counter-2 active
CC(=O)c1ccc(N2C(=O)CC(N3CCN(S(=O)(=O)c4cc(C)ccc4C)CC3)C2=O)cc1 (stereo not given)	none (no result: RecA intein inh)
COc1ccc(CCNc2oc(-c3ccco3)nc2C#N)cc1	FBA Mtb inh 54 | Mtb FBA inh conf 145 | GDH-TPI counter-2 133
O=C(Nc1cccc(OC(F)(F)F)c1)C1Cc2c(-c3cccc(F)c3)ccnc2O1 (stereo not given)	none (no result: Rv3671c inh, UGM FP inh, RecA intein inh, Mtb bLac sens)
O=C(CN1C(=O)CCC1=O)Nc1nc(-c2nc3ccccc3s2)cs1	FBA Mtb inh 33.5 | Mtb FBA inh conf inactive | GDH-TPI counter-2 inactive
Cc1cccc(OC(=O)Nc2ccc(C(=O)O)c(O)c2)c1	FBA Mtb inh 29 (no result: Rv3671c inh, UGM FP inh, RecA intein inh, Mtb bLac sens) | Mtb FBA inh conf active | GDH-TPI counter-2 180
COC(=O)N/N=C/c1ccc(-c2ccc(C)c(Cl)c2)o1	none
CNC(=O)Oc1ccc(-c2cn3cc(C)ccc3n2)cc1	FBA Mtb inh 46.7 | Mtb FBA inh conf 38.4 | GDH-TPI counter-2 34.2
Cc1ccc(-c2nnc3c(C(F)(F)F)nc4ccccc4n23)cc1	FBA Mtb inh 60 | Mtb FBA inh conf active | GDH-TPI counter-2 active
O=C(NCC(c1ccco1)N1CCc2ccccc2C1)c1cccc(Br)c1 (stereo not given)	none
CN(C)c1nc(OCc2ccccc2)c2ncc(=O)[nH]c2n1	FBA Mtb inh 31 | Mtb FBA inh conf inactive | GDH-TPI counter-2 inactive | GDH-TPI dose 4.9
CCOC(=O)c1c(NC(=O)COC(=O)/C=C/c2ccccc2)sc(C(=O)NC)c1C	none (no result: RecA intein inh)
O=C(N/N=C/C=C/c1cccc([N+](=O)[O-])c1)c1ccncc1	none
